{"source": "PubChem BioAssay (EPA / NIEHS)", "note": "Activity calls are given as the source filed them. The calls were made as follows: active = hit-call score of the fitted dose curve at least 0.9, where 1 is the maximum; inactive = score below 0.9.", "data": [{"read-out": "CYP4A11 (gene 1579)", "experiment": "LTEA_HepaRG_CYP4A11: Life Technologies and Expression Analysis (LTEA) Assay for CYP4A11 using HepaRG (AID 2283486)", "settings": "mRNA level, 48 h; actives raise or lower the signal", "outline": "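Human hepatic HepaRG cultures receive duplicate 48 h exposures across a concentration-response series topping at 100 uM. Expression changes in CYP4A11 are measured by qRT-PCR relative to DMSO controls.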", "values": [{"compound": "Cc1cc(C)nc(Nc2ccccc2)n1", "AC50": "50 µM (active)"}, {"compound": "C=C(C)CN(CC)c1c([N+](=O)[O-])cc(C(F)(F)F)cc1[N+](=O)[O-]", "outcome": "inactive"}, {"compound": "Cc1ccc(N=CN(C)C=Nc2ccc(C)cc2C)c(C)c1", "outcome": "inactive"}, {"compound": "CN=C=S", "outcome": "inactive"}, {"compound": "CC(C)=CC1C(C(=O)OCc2coc(Cc3ccccc3)c2)C1(C)C", "note": "(stereo not given)", "AC50": "50 µM (active)"}, {"compound": "CCCCOCN(C(=O)CCl)c1c(CC)cccc1CC", "AC50": "50 µM (active)"}, {"compound": "COCC(=O)N(c1c(C)cccc1C)C(C)C(=O)OC", "note": "(stereo not given)", "outcome": "inactive"}, {"compound": "CSC(=O)c1c(C(F)F)nc(C(F)(F)F)c(C(=O)SC)c1CC(C)C", "AC50": "87.3 µM (active)"}, {"compound": "COc1cc(Cl)c(OC)cc1Cl", "outcome": "inactive"}, {"compound": "CC(C)N1C(=O)c2ccccc2NS1(=O)=O", "outcome": "inactive"}, {"compound": "CCOP(=S)(OCC)Oc1nc(Cl)n(C(C)C)n1", "AC50": "42.3 µM (active)"}, {"compound": "Clc1nc(Cl)nc(Nc2ccccc2Cl)n1", "outcome": "inactive"}, {"compound": "CC1(C)C(C(=O)OC(C#N)c2cccc(Oc3ccccc3)c2)C1(C)C", "note": "(stereo not given)", "AC50": "50 µM (active)"}, {"compound": "COP(=O)(OC)O/C(C)=C/C(=O)N(C)C", "outcome": "inactive"}, {"compound": "COc1ccc(-c2ccccc2)cc1NNC(=O)OC(C)C", "outcome": "inactive"}, {"compound": "OC(c1ccc(Cl)cc1)(c1ccc(Cl)cc1)C(Cl)(Cl)Cl", "AC50": "65.4 µM (active)"}, {"compound": "CCCC(=NOCC)C1=C(O)CC(CC(C)SCC)CC1=O", "note": "(stereo not given)", "outcome": "inactive"}, {"compound": "COc1cc(OC)nc(NC(=O)NS(=O)(=O)c2ncccc2OCC(F)(F)F)n1", "outcome": "inactive"}, {"compound": "CO/N=C(/C1=NOCCO1)c1ccccc1Oc1ncnc(Oc2ccccc2Cl)c1F", "AC50": "14.2 µM (active)"}, {"compound": "CCN(CC)C(=O)C(C)Oc1cccc2ccccc12", "note": "(stereo not given)", "AC50": "79.1 µM (active)"}, {"compound": "CCCCC(C#N)(Cn1cncn1)c1ccc(Cl)cc1", "note": "(stereo not given)", "AC50": "41.5 µM (active)"}, {"compound": "N#CN=C1SCCN1Cc1ccc(Cl)nc1", "outcome": "inactive"}, {"compound": "CNC(=O)N(C)c1nnc(C(C)(C)C)s1", "outcome": "inactive"}, {"compound": "O=C(Nc1ccccc1-c1ccc(Cl)cc1)c1cccnc1Cl", "outcome": "inactive"}, {"compound": "O=P(O)(O)CCCl", "outcome": "inactive"}, {"compound": "Cn1c(-c2ccccc2)cc(-c2ccccc2)[n+]1C", "AC50": "20.3 µM (active)"}, {"compound": "CC1(C)C(C=C(Cl)Cl)C1C(=O)OC(C#N)c1cccc(Oc2ccccc2)c1", "note": "(stereo not given)", "outcome": "inactive"}, {"compound": "COC(=O)NS(=O)(=O)c1ccc(N)cc1", "outcome": "inactive"}, {"compound": "CCOc1cc(C(C)(C)C)ccc1C1COC(c2c(F)cccc2F)=N1", "note": "(stereo not given)", "AC50": "57.4 µM (active)"}, {"compound": "C=CCOC(=O)C(C)(C)OC(=O)c1cc(-n2c(=O)cc(C(F)(F)F)n(C)c2=O)ccc1Cl", "outcome": "inactive"}, {"compound": "Cc1c(COC(=O)[C@@H]2[C@H](/C=C(\\Cl)C(F)(F)F)C2(C)C)cccc1-c1ccccc1", "outcome": "inactive"}, {"compound": "CC(C)Oc1cccc(NC(=O)c2ccccc2C(F)(F)F)c1", "outcome": "inactive"}, {"compound": "COCC(C)N(C(=O)CCl)c1c(C)csc1C", "note": "(stereo not given)", "outcome": "inactive"}, {"compound": "CC1(C)CCC(=Cc2ccc(Cl)cc2)C1(O)Cn1cncn1", "note": "(stereo not given)", "AC50": "27.8 µM (active)"}, {"compound": "CC(C)N1C(=O)N(c2ccccc2)CSC1=NC(C)(C)C", "AC50": "67.6 µM (active)"}]}]}
